Each structure is given as a SMILES string. Hit rate of the full screen: of about 310,000 compounds, about 14,000 (4.5%) showed an effect of 50% or more. The effect is printed as a negative number. Shown is part of a subset that was picked to be rich in strong results.
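Also: peak tail current of the secondary pulse compared with the same well before compound.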

For this assay, the target named is human ether-à-go-go-related gene (hERG) potassium channel (human, UniProt Q12809). Nature of the assay: primary screen, population patch clamp on CHO cells stably expressing hERG; higher = less effect of the substance.
human ether-à-go-go-related gene (hERG) potassium channel, sequence (Q12809 whole entry, looked up): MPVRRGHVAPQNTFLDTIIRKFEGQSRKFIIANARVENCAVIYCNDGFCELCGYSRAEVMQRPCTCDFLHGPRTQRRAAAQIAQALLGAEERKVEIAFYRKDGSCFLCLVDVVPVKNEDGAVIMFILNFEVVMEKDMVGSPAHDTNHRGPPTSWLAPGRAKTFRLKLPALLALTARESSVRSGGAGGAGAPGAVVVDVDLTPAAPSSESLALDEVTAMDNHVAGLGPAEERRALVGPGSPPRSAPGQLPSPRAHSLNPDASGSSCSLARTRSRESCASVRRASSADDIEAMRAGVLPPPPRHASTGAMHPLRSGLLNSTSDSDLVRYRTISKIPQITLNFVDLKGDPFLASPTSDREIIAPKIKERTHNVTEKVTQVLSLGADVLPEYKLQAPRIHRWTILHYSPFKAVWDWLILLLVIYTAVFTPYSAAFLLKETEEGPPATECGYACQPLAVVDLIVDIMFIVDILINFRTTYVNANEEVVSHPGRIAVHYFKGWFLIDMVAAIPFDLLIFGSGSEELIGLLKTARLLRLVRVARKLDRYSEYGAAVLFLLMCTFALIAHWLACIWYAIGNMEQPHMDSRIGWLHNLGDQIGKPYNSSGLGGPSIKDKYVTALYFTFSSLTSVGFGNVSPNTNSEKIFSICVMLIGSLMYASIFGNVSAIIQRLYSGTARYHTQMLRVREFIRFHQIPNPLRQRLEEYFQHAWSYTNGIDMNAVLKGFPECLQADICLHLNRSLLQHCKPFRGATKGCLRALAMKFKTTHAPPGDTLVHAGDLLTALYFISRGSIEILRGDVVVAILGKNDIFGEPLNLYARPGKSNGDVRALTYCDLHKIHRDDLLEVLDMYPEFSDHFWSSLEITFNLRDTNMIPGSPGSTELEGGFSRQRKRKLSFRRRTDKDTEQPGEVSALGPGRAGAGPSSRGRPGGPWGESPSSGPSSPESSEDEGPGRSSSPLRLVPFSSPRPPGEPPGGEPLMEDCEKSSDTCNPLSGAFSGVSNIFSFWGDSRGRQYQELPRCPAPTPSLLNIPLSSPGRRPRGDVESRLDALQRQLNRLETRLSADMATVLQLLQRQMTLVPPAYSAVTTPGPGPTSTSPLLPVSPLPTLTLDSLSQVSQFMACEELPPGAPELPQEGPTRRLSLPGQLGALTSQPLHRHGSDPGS
In the case of `O=C(c1cccc(Cl)c1)N1CCN(Cc2ccccc2)CC1`, the “hERG current change (%, negative = inhibition) at 10uM” value is recorded as -8.35%.
With `Cc1ccccc1Nc1nc(N)nc(COC(=O)CCS(=O)(=O)c2ccccc2)n1` the figure was -14.4%; with `Cc1c(NC(=O)CN2CCN(c3ccccc3)CC2)c(=O)n(-c2ccccc2)n1C`, 9.86%.
With `Cc1ncoc1C(=O)N1CCc2c([nH]c3ccccc23)C1C1CCCCC1` (stereo not shown) the figure was 1.89%; with `O=C(NCC(c1ccco1)N1CCc2ccccc2C1)c1cccc(F)c1` (stereo not shown), -63.5%; with `CCc1ccc(CNC(=O)c2ccc(OC)c(OC3CCN(C(C)C)CC3)c2)nc1`, -7.31%.
With `Cc1ccc(S(=O)(=O)N/N=C/c2ccc(OS(=O)(=O)c3ccc(C)c([N+](=O)[O-])c3)cc2)cc1` the figure was 7.76%.
`COc1ccc(/C=N/NC(=O)c2ccccc2)cc1OS(=O)(=O)c1ccccc1`: the “hERG current change (%, negative = inhibition) at 10uM” value is recorded as -3.53%.
With `CCCCC(CC)C(=O)Nc1ccccc1C#N` (stereo not shown) the figure was -4.83%.
With `O=C(NCc1ccc(Cl)cc1)c1cc2c(s1)CS(=O)(=O)C2` the figure was -15.1%.
With `CC(C)(C)NC(=O)NC(=O)COC(=O)c1cccc(F)c1` the figure was -1.01%; with `O=C(N/N=C/c1ccc([N+](=O)[O-])o1)c1cc(-c2ccc(-c3ccccc3)cc2)nc2ccccc12`, 17.7%; with `CCC(=O)N1CCN(c2ccc(Cl)cc2NC(=O)c2ccc(N3CCCC3)c([N+](=O)[O-])c2)CC1`, -6.9%.
Regarding `CN(C)S(=O)(=O)c1ccc(N2CCCC2)c(C(=O)Nc2ccccc2F)c1`, the “hERG current change (%, negative = inhibition) at 10uM” value was -14.7%.
With `Cc1ccccc1CNC(=O)CCC(=O)N1CCOc2ccc(Cl)cc21` the figure was -24.2%; with `COCCn1c(SCCN2CCOCC2)nc2c1c(=O)[nH]c(=O)n2C`, 14.2%.
With `O=C(CN1CC=C(c2ccccc2)CC1)Nc1c(Cl)cccc1Cl` the figure was 4.21%; with `Br.O=C(N=c1nc2ccccn2s1)c1ccccc1`, 14.1%.
With `Cc1noc(C)c1COc1ccc(C(=O)N(C)CCOc2ccccc2)cc1` the figure was -26.2%.
As for `CCOC(=O)c1cccnc1SC(CC)C(=O)NCc1ccco1` (stereo not shown), the “hERG current change (%, negative = inhibition) at 10uM” value came out at -31.5%.
With `COC(=O)CCC(=O)NC(=S)Nc1cc(Cl)ccc1Cl` the figure was 10.5%.
With `CCOC(=O)/C(C#N)=C/c1cccn1-c1ccc(Cl)cc1` the figure was 2.73%; with `O=C(CSc1nc(-c2ccccc2)cc(=O)[nH]1)Nc1ccccc1`, 18%; with `NC(=O)COC(=O)c1c2c(nc3ccccc13)CCCCC2`, -23.2%.
With `CCOC(=O)c1nc(NCc2cccnc2)c2ccccc2n1` the figure was -15.3%; with `CCc1ccc(NC(=O)Cn2nc(C)n3cccc3c2=O)cc1`, 15%.
Regarding `Cc1ccc(S(=O)(=O)Nc2ccccc2/C=N/c2nc3ccccc3n2C)cc1`, the “hERG current change (%, negative = inhibition) at 10uM” value is -13.5%.
In the case of `O=C(CN1CCOCC1)Nc1scc(-c2ccccc2)c1C(=O)N1CCOCC1`, the “hERG current change (%, negative = inhibition) at 10uM” value is on record as -34.9%.
With `Cc1ccc(-c2csc3ncnc(N4CCN(C)CC4)c23)cc1C` the figure was -18.7%.
With `O=C(Cc1cccc2ccccc12)NNC(=O)c1cccs1` the figure was 15.7%; with `CCCn1nc2cc(C(=O)NCc3ccc(C)cc3)ccc2c1OCC`, -1.4%; with `O=C(CC1C(=O)NCCN1Cc1cccc(F)c1)NC1CCC1` (stereo not shown), -3.12%.
With `Cc1c(Cl)cccc1NC(=O)C1CCCN(S(C)(=O)=O)C1` (stereo not shown) the figure was 22%; with `Cc1nn(Cc2ccc(C(=O)N3N=C(C(F)F)CC3(O)C(F)F)o2)c(C)c1[N+](=O)[O-]` (stereo not shown), -37.3%; with `O=C(c1ccc2ccccc2c1)N1CCN(S(=O)(=O)/C=C/c2ccccc2)CC1`, -31.9%.
Turning to `Cc1ccccc1NC(=O)COc1coc(CN2CCN(c3ccccc3)CC2)cc1=O`, the “hERG current change (%, negative = inhibition) at 10uM” value is listed as -21.1%.
`CCOC(=O)c1cccc(NC(=O)/C=C/c2cccc([N+](=O)[O-])c2)c1`: the “hERG current change (%, negative = inhibition) at 10uM” value was -15.4%.
`CN1CCN(c2ccc(NC(=O)Oc3ccccc3)cc2)CC1`: the “hERG current change (%, negative = inhibition) at 10uM” value is reported as 17.4%.
With `O=C(CS(=O)(=O)c1ccccc1)Nc1nc(-c2ccc(F)cc2)cs1` the figure was 16.6%.
In the case of `Cc1cccc(N2CCN(C(=O)CN(C)S(=O)(=O)c3ccc4c(c3)CCC(=O)N4)CC2)c1C`, the “hERG current change (%, negative = inhibition) at 10uM” value was -60.5%.
With `COc1ccc(-c2nc(CSCC(=O)N3CCC(C(N)=O)CC3)c(C)o2)cc1OC` the figure was -0.184%.
With `CCCC[N+]12C3C[C@H](C4[C@H](O)[C@]5(C[C@@H]41)c1ccccc1N(C)[C@@H]35)[C@H](CC)[C@H]2O.[I-]` (stereo partly shown) the figure was -56.4%.
With `COc1ccc(C2C(C#N)=C(N)Oc3c2c(-c2ccccc2)nn3-c2ccccc2)c(OC)c1OC` (stereo not shown) the figure was -1.15%; with `O=C(NCC(c1cccnc1)N1CCOCC1)C1CCCCC1` (stereo not shown), 5%; with `COc1ccc2[nH]c(C)c(CCNC(=S)Nc3cccc(C)c3C)c2c1`, 15.9%.
With `COCc1ccc(CN2CCC(N3CCC(C(=O)N4CCCC4)CC3)CC2)o1`, the “hERG current change (%, negative = inhibition) at 10uM” value was 8.86%.
With `Cc1ccc(S(=O)(=O)N2CCOCC2)cc1NC(=O)c1cc([N+](=O)[O-])ccc1N1CCOCC1` the figure was -67.7%; with `CCOC(=O)CNC(=O)CSc1nnc(-c2cccc(C)c2)n1-c1ccc(OC)cc1`, -62%; with `O=C(O)C(=O)O.OC(COCc1ccc(Cl)cc1)CN1CC=C(c2ccccc2)CC1` (stereo not shown), -77.2%.
With `Cc1ccccc1NC(=O)Cc1cn(C)c2ccccc12` the figure was 15.1%; with `COc1cc2ccccc2cc1C(=O)N(CCN(C)C)c1nc2ccc(C)cc2s1.Cl`, -11.2%.
With `CCc1ccccc1NC(=O)CN1CCN(C(=O)c2cccc(-n3cnnn3)c2)CC1` the figure was -65%; with `COc1ccccc1OCC(=O)OCC(=O)Nc1ncc(Cl)cc1Cl`, 12.8%.
As to `CCOc1ccccc1N1CCN(C(=O)CC(C)(C)C)CC1`, the “hERG current change (%, negative = inhibition) at 10uM” value was 0.665%.
Regarding `Cc1ccc(NC(=O)Cc2c[nH]c3ccccc23)cc1S(=O)(=O)N1CCCCCC1`, the “hERG current change (%, negative = inhibition) at 10uM” value is 14.1%.
Consider `C#CC[N+](C)(C)CCCCCCCC.[Br-]`, for which the “hERG current change (%, negative = inhibition) at 10uM” value is listed as -15.9%.
Regarding `OCCC1CN(Cc2cccn2-c2ncccn2)CCN1Cc1ccc(F)cc1` (stereo not shown), the “hERG current change (%, negative = inhibition) at 10uM” value is on record as -73.7%.
For the compound `OC1(c2ccc(Cl)cc2)CCN(Cc2cn[nH]c2-c2ccc(F)cc2)CC1`, the “hERG current change (%, negative = inhibition) at 10uM” value is -68.7%.
With `O=S(=O)(Nc1ccc2c(c1)OCO2)c1ccc(Br)s1` the figure was -18.1%; with `CCOc1ccc(C(=O)N2CCCC(c3nc(-c4cccs4)no3)C2)cc1` (stereo not shown), -46.9%.
With `CCOc1ncccc1C(=O)Nc1ccc(F)c(Cl)c1` the figure was 24.1%; with `COC(=O)c1ccccc1NC(=O)NC1CCN(Cc2ccccc2)CC1`, -31.1%.
With `C=CCn1c(SCC(=O)Nc2ccc3c(c2)CCC3)nnc1-c1cccs1` the figure was -76.9%; with `CCOC(=O)C1(CCCc2ccccc2)CCN(C(=O)C2CCCN(C(N)=O)C2)CC1` (stereo not shown), -72.4%; with `CC1C/C(=N\NC(=S)NC(C)C)CC(C)(C)C1` (stereo not shown), 9.06%.
`COCCOC(=O)c1c(C)n(C)c2ccc(OC(=O)c3ccco3)cc12`: the “hERG current change (%, negative = inhibition) at 10uM” value is given as -2.37%.
For the compound `COc1ccc(N2CCN(C(C)=C3C(=O)c4ccccc4C3=O)CC2)cc1`, the “hERG current change (%, negative = inhibition) at 10uM” value was -53.3%.
With `CC(C)N1CCC(=NNC(=O)c2cccs2)CC1` the figure was 25.6%.
With `CC1CCN(S(=O)(=O)c2ccc3c(c2)N(CC(=O)NCCCN2CCCC(C)C2)C(=O)CS3)CC1` (stereo not shown), the “hERG current change (%, negative = inhibition) at 10uM” value stood at -20.6%.
With `O=C(CN1C(=O)NC2(CCc3ccccc32)C1=O)c1ccc(F)cc1` (stereo not shown) the figure was -57.4%; with `COc1ccc(C)cc1NC(=O)CN1CCN(c2ccc(F)cc2)CC1`, -50.4%; with `O=C(c1ccc(OC2CCN(CCCc3ccccc3)CC2)cc1)N1CCCC1`, -69.8%.
With `O=C(NCc1ccccc1)N1CCC(Cc2ccccc2)CC1` the figure was 10.5%; with `CCCN1C(=O)c2ccccc2NC1c1ccc(Cl)c(Cl)c1` (stereo not shown), 6.85%; with `Cc1nc2ccccc2nc1OCC(=O)Nc1cc(C(F)(F)F)ccc1N1CCOCC1`, 0.222%.
With `CCCc1cc(C(=O)NC(C)C2CCCO2)cs1` (stereo not shown) the figure was 7.72%; with `c1ccc(N2CCN(Cc3ccc4c(c3)OCO4)CC2)nc1`, -8.79%.
Take `COc1ccc2[nH]c(=O)c(-c3nnn(-c4ccccc4)n3)cc2c1`: the “hERG current change (%, negative = inhibition) at 10uM” value is given as -1.01%.
With `Cc1cc(OCC(=O)N2C[C@H]3C[C@@H](C2)c2cccc(=O)n2C3)c2c(C)c(C)c(=O)oc2c1` the figure was 0.123%; with `CN(c1ccccc1)S(=O)(=O)c1cccc(NC(=O)Cn2cnc3c2c(=O)n(C)c(=O)n3C)c1`, -52.6%.
With `CCN(CC)C(=O)c1cnn(-c2ccccc2)c1NC(=O)c1ccco1` the figure was -12.8%.
With `O=C(NCCc1ccccc1Cl)C1CCN(S(=O)(=O)c2cccs2)CC1` the figure was -34.8%; with `OCCN1CCN(CCCN2c3ccccc3Sc3ccc(Cl)cc32)CC1`, -49.3%.
Consider `CCOC(=O)C1=C(c2ccccc2)Nc2ncnn2C1c1ccccn1` (stereo not shown), for which the “hERG current change (%, negative = inhibition) at 10uM” value was 13.6%.
`CCOC(=O)OC(C)OC1=C(C(=O)Nc2ccccn2)N(C)S(=O)(=O)c2ccccc21` (stereo not shown): the “hERG current change (%, negative = inhibition) at 10uM” value is reported as 16.1%.

Source of the values: paper PMC4336329 (PLoS ONE, 2015).
